Reference: PubChem BioAssay (NCATS)
Inconclusive results are not listed. The source made the active and inactive calls. The call rests on the fitted dose curve; in most records, active means well fitted inhibition curve with a large enough effect; inconclusive means small, poorly fitted or top-dose-only effect; inactive means flat fitted curve, though single readings scatter.

target: Voltage-gated inwardly rectifying potassium channel KCNH2 (Homo sapiens) (UniProt Q12809); assay: qHTS Assay for Small Molecule Inhibitors of the Human hERG Channel Activity (AID 588834); settings: U2OS BacMam hERG, FluxOR thallium flux fluorescence; series mostly up to 46.1 µM; activity change, negative = inhibition: at the top concentration;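 further: lower thallium flux fluorescence means stronger hERG block; nearly all actives have a fitted effect of over 50% in size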; on activity change, negative = inhibition: top concentration of the series differs between compounds; on the % scale 0 is the no-effect control and ±100 the full control effect
Sequence (Q12809 whole entry, looked up): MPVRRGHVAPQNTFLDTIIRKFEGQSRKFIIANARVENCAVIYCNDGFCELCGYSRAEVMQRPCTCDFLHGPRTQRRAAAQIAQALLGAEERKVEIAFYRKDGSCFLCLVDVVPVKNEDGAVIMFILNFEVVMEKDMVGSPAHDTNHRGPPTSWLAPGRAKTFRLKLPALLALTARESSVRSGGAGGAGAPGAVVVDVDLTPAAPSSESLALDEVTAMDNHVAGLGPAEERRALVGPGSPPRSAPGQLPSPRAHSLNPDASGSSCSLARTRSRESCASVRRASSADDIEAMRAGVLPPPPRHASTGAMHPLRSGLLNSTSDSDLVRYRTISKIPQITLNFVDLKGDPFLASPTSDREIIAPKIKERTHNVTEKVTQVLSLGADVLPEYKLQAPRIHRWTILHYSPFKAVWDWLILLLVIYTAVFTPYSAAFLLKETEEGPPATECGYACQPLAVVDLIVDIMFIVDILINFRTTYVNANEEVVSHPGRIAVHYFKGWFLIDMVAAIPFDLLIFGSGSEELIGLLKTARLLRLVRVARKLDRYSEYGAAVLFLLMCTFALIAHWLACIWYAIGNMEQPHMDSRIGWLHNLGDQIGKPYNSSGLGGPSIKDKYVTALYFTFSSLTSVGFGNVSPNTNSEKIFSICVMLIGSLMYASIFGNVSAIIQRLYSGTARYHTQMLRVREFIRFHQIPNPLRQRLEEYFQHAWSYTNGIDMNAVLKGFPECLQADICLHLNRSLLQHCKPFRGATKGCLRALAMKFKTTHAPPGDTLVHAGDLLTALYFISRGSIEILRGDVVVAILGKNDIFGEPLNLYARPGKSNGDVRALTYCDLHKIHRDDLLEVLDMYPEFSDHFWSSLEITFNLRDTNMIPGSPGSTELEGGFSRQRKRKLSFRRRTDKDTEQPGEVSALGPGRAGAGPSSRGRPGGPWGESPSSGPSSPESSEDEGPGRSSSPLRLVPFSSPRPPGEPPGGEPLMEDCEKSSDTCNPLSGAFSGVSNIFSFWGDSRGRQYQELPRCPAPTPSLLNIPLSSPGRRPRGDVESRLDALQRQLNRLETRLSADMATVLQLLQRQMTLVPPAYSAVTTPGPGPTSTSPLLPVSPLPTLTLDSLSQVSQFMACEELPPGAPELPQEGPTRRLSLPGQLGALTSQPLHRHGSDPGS
Method in brief: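 U2OS cells transduced with hERG via BacMam (MOI ~100), plated 2000/well, loaded with FluxOR thallium dye, compound ~10 min, then stimulation buffer; fluorescence decrease read kinetically; AC50 from Hill fits.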
Potency means the concentration at half of the fitted maximal effect.

Compound	activity change, negative = inhibition	Potency
C=CC(=O)O	-8.9% (inactive)	–
CC(C)CCCCCCc1ccc(O)cc1	5.11% (inactive)	–
O=C(O)CCCC/C=C(\c1ccccc1)c1cccnc1	0.719% (inactive)	–
O=C(CCCCCCCCCCCCC1CCCC1)Nc1ccc(S(=O)(=O)c2ccc(NC(=O)CCCCCCCCCCCCC3CCCC3)cc2)cc1	0.772% (inactive)	–
CCCCCCCCCCCCOCCCN	5.9% (inactive)	–
COc1ccc(/C=N/NC(=O)c2ccncc2)c(C(=O)O)c1OC	-1.23% (inactive)	–
[O]=[Bi][O][Bi]=[O]	-2.04% (inactive)	–
O=C(O)c1ccc(NC(=O)[C@H](Cc2ccc(O)cc2)NC(=O)c2ccccc2)cc1	2.04% (inactive)	–
CC(=O)Nc1ccc(OC(C)=O)cc1	26.7% (inactive)	–
CCOC(=O)[C@@H](N)CS	2.07% (inactive)	–
Cc1cc(-c2ccc(N=Nc3c(S(=O)(=O)O)cc4cc(S(=O)(=O)O)cc(N)c4c3O)c(C)c2)ccc1N=Nc1c(S(=O)(=O)O)cc2cc(S(=O)(=O)O)cc(N)c2c1O	16.9% (inactive)	–
CCCCCCCCCCCCCCCCCCCCCC(=O)Nc1ccn([C@@H]2O[C@H](CO)[C@@H](O)[C@@H]2O)c(=O)n1	13.8% (inactive)	–
COc1cc2c(cc1OC)[C@@H](Cc1cc(OC)c(OC)c(OC)c1)[N+](C)(CCCOC(=O)CC/C=C/CCC(=O)OCCC[N+]1(C)CCc3cc(OC)c(OC)cc3[C@H]1Cc1cc(OC)c(OC)c(OC)c1)CC2 (stereo partly specified)	3.85% (inactive)	–
FC(F)(F)C(F)(F)C(F)(F)C(F)(F)C(F)(F)C(F)(F)F	11.7% (inactive)	–
Cc1nc(NS(=O)(=O)c2ccc(N)cc2)nc(C)c1Br	-4.3% (inactive)	–
O=C(O)CCC(=O)c1ccc(-c2ccccc2)cc1	2.78% [at 20.6 µM] (inactive)	–
O=P(O)(O)OC[C@H](O)CO	-1.2% (inactive)	–
CC(=O)Nc1ccc(NC(=S)NC(=O)c2ccc(C(C)(C)C)cc2)cc1	–	8.91 µM (active)
Nc1ncnc2c1ncn2CCOCP(=O)(O)O	8.36% (inactive)	–
O=C(O)c1cc(N=Nc2ccc(O)c(C(=O)O)c2)ccc1O	17.1% (inactive)	–

target: Luciferin 4-monooxygenase (Photinus pyralis) (UniProt P08659); assay: Biochemical firefly luciferase enzyme assay for NPC (AID 624030); further: nearly all actives have a fitted effect of over 70% in size;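 on activity change, negative = inhibition: purified P. pyralis luciferase at 10 nM with luciferin and ATP substrate; 0% = DMSO and -100% = full luciferase inhibition by PTC124 control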; settings: purified P. pyralis luciferase, luminescence, 5 min; series mostly up to 58.6 µM; activity change, negative = inhibition: at the top concentration
Sequence (P08659 whole entry, looked up): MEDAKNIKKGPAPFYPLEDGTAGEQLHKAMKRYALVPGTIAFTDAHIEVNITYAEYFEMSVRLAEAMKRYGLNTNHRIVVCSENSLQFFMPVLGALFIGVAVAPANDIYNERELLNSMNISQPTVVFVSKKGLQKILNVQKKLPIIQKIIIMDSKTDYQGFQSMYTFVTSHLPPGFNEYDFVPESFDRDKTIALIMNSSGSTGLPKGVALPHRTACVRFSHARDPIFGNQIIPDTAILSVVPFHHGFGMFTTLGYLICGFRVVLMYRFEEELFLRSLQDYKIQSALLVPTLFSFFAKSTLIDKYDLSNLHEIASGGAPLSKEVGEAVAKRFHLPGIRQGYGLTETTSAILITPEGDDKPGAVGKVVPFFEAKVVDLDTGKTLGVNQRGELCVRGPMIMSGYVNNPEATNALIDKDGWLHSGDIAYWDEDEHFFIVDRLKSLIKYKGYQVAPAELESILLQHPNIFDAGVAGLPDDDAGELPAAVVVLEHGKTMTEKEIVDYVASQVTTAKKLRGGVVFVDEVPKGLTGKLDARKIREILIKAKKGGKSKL
Method in brief: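 Purified P. pyralis luciferase at 10 nM in 50 mM Tris Acetate (final), luminescence read within 5 minutes of enzyme addition to compounds. Activity normalised to PTC124 versus DMSO; concentration-response curves classed by r2, magnitude and activity.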

Compound	activity change, negative = inhibition	Potency
CC(=O)Oc1cc(C(F)(F)F)ccc1C(=O)O	-14.6% [at 24.9 µM] (inactive)	–
O=C(O)CCC/C=C\C[C@@H]1[C@@H](/C=C/[C@@H](O)COc2cccc(C(F)(F)F)c2)[C@H](O)C[C@@H]1O	-6.04% (inactive)	–
CC(C)CCCC(C)NC(C)C (stereo unspecified)	1.49% (inactive)	–
CCC(C)[C@@H](N)C(=O)O (stereo partly specified)	1.09% (inactive)	–
Cc1cccc(C)c1NC(=O)NC1=CCCN1C	0.686% (inactive)	–
CC(C)(COP(=O)(O)OP(=O)(O)OC[C@H]1O[C@@H](n2cnc3c(N)ncnc32)[C@H](O)[C@@H]1OP(=O)(O)O)C(O)C(=O)NCCC(=O)NCCS (stereo partly specified)	-1.8% (inactive)	–
CC(=O)c1ccc2c(c1)N(CCCN1CCN(CCO)CC1)c1ccccc1S2	9.69% (inactive)	–
OCCCNc1ccccc1	1.48% (inactive)	–
O=C(O)/C=C/C(=O)Nc1ccc(S(=O)(=O)Nc2nccs2)cc1	-5.19% (inactive)	–
CN1CCc2c(c3ccccc3n2Cc2ccccc2)C1	5.5% [at 24.9 µM] (inactive)	–
CCN(CC)CCOc1ccccc1OC	2.55% (inactive)	–
CC/C=C\C/C=C\C/C=C\C/C=C\C/C=C\CCCC(=O)O	-9.68% (inactive)	–
O=C(NNCNNC(=O)c1ccncc1)c1ccncc1	-5.22% (inactive)	–
O=C(CCCN1CCC(C(=O)c2ccc(F)cc2)CC1)c1ccc(F)cc1	1.06% (inactive)	–
OC1OC[C@@H](O)[C@H](O)[C@@H]1O (stereo partly specified)	-1.45% (inactive)	–
O=C1[O][Bi][O]c2ccccc21	23.1% (inactive)	–

Compound	activity change, negative = inhibition	Potency
CC(=O)Nc1c(I)c(C(=O)O)c(I)c(N(C)C(C)=O)c1I	-6.24% (inactive)	–
CCCCCCCCCCCC(=O)OCC(O)CO (stereo unspecified)	-18.2% (inactive)	–
O=P(O)(O)OC[C@H]1O[C@](O)(COP(=O)(O)O)[C@@H](O)[C@@H]1O	23.1% (inactive)	–
C=CC(=O)O	1.02% (inactive)	–
CC(C)CCCCCCc1ccc(O)cc1	-5.45% (inactive)	–
O=C(O)CCCC/C=C(\c1ccccc1)c1cccnc1	0.764% (inactive)	–
O=C(CCCCCCCCCCCCC1CCCC1)Nc1ccc(S(=O)(=O)c2ccc(NC(=O)CCCCCCCCCCCCC3CCCC3)cc2)cc1	0.757% (inactive)	–
CCCCCCCCCCCCOCCCN	0.539% (inactive)	–
COc1ccc(/C=N/NC(=O)c2ccncc2)c(C(=O)O)c1OC	-14.1% (inactive)	–
[O]=[Bi][O][Bi]=[O]	-0.225% (inactive)	–
O=C(O)c1ccc(NC(=O)[C@H](Cc2ccc(O)cc2)NC(=O)c2ccccc2)cc1	-2.21% (inactive)	–
CC(=O)Nc1ccc(OC(C)=O)cc1	0.424% (inactive)	–
CCOC(=O)[C@@H](N)CS	-0.0707% (inactive)	–
Cc1cc(-c2ccc(N=Nc3c(S(=O)(=O)O)cc4cc(S(=O)(=O)O)cc(N)c4c3O)c(C)c2)ccc1N=Nc1c(S(=O)(=O)O)cc2cc(S(=O)(=O)O)cc(N)c2c1O	–	9.07 µM (active)
CCCCCCCCCCCCCCCCCCCCCC(=O)Nc1ccn([C@@H]2O[C@H](CO)[C@@H](O)[C@@H]2O)c(=O)n1	-3.08% (inactive)	–
